# Experimental data from the supplement of paper PMC8253809.
# Several values for one entry are separate records, joined by “and”; a condition that tells them apart may be missing. Equal entries are not always repeated.
# What was measured:
# Experiment in all cases: growth inhibition (% activity, log2 RLU normalised to DMSO / staurosporine); higher = more growth inhibition
# Settings in all cases: 33 µM
# DIPGX29 = test system: DIPGX29 (H3.3 K27M diffuse intrinsic pontine glioma line)
# Procedure, shortened: (§1)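 On Geltrex-coated 384-well plates, pHGG cell lines and H9-derived neural stem cells were grown with approved drugs pinned in at a single final concentration of about 33 μM, in triplicate, for 7 days at 37 °C, 5% CO2. Per-plate normalisation of log2-transformed CellTiter-Glo luminescence to % activity between solvent and positive control wells followed. Each growth-inhibition value is the median over the replicates.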
# DIPGX37 = test system: DIPGX37 (H3.3 K27M diffuse intrinsic pontine glioma line)
# Procedure, shortened: as §1
# DIPGX7 = test system: DIPGX7 (H3.3 K27M diffuse intrinsic pontine glioma line)
# Procedure, shortened: as §1
# DIPGX9 = test system: DIPGX9 (diffuse intrinsic pontine glioma line)
# Procedure, shortened: as §1
# HGGX39 = test system: HGGX39 (paediatric high-grade glioma line)
# Procedure, shortened: as §1
# HGGX6 = test system: HGGX6 (H3.3 G34R paediatric high-grade glioma line)
# Procedure, shortened: as §1
# HNSC = test system: HNSC
# Procedure, shortened: as §1
# SUDIPGIV = test system: SUDIPGIV (diffuse intrinsic pontine glioma line)
# Procedure, shortened: as §1
# SUDIPGVI = test system: SUDIPGVI (diffuse intrinsic pontine glioma line)
# Procedure, shortened: as §1
# SUDIPGXIII = test system: SUDIPGXIII (diffuse intrinsic pontine glioma line)
# Procedure, shortened: as §1
Structure (SMILES),growth inhibition (DIPGX29),growth inhibition (DIPGX37),growth inhibition (DIPGX7),growth inhibition (DIPGX9),growth inhibition (HGGX39),growth inhibition (HGGX6),growth inhibition (HNSC),growth inhibition (SUDIPGIV),growth inhibition (SUDIPGVI),growth inhibition (SUDIPGXIII)
CN(C)CCc1c[nH]c2ccc(Cn3cncn3)cc12,-0.697%,0.65%,-0.925%,0.553%,1.2%,1.15%,-1.13%,-0.297%,1.51%,-0.819%
NC(=O)c1ncn([C@@H]2O[C@H](CO)[C@@H](O)[C@H]2O)c1N,1.44%,1.81%,1.73%,2.02%,2.08%,0.815%,5.91%,0.00762%,2.75%,-1.11%
COc1cc(Nc2c(C#N)cnc3cc(OCCCN4CCN(C)CC4)c(OC)cc23)c(Cl)cc1Cl,8.64%,2.05%,4.98%,6.92%,9.47%,10.9%,41.9%,-1.39%,8.4%,1.71%
N=C(N)NCCN1CCCCCCC1,1.99%,-0.0479%,2.35%,1.9%,2.8%,1.1%,5.04%,0.15%,5%,-0.376%
COc1ccc(-n2nc(C(N)=O)c3c2C(=O)N(c2ccc(N4CCCCC4=O)cc2)CC3)cc1,-1.17%,-0.875%,0.291%,0.547%,1.79%,1.04%,-3.66%,-1.21%,1.14%,0.63%
COc1cc(NC(C)CCCN)c2ncccc2c1 (stereo not given),19.8%,14%,29.6%,24.2%,13%,25.5%,66.1%,25.4%,28.3%,11.9%
C[C@@H]1CN(c2c(F)c(F)c3c(=O)c(C(=O)O)cn(C4CC4)c3c2F)C[C@H](C)N1,-1.92%,-8.88%,-0.67%,-1.75%,1.32%,-0.41%,1.66%,-2.13%,-5.84%,-3.56%
COc1nc(C)nc(Cl)c1NC1=NCCN1,-1.42%,-1.39%,-1.95%,-1.31%,0.125%,-1.01%,-1.76%,-1.72%,-2.98%,-0.769%
CN1CC2c3ccccc3Oc3ccc(Cl)cc3C2C1 (stereo not given),1.89%,-5.66%,0.982%,0.366%,5.72%,0.239%,2.74%,2.1%,-0.852%,0.618%
CC(=O)NS(=O)(=O)c1ccc(N)cc1,0.584%,1.84%,0.329%,0.364%,1.9%,2.46%,-1.34%,-0.27%,0.507%,0.27%
CCN(CC)CCOc1ccc(C(=C(Cl)c2ccccc2)c2ccccc2)cc1,26.6%,11.7%,45.2%,12.3%,36.3%,28%,63.5%,32.8%,1.14%,0.221%
CC/C(=C(/CC)c1ccc(O)cc1)c1ccc(O)cc1,-0.353%,0.261%,1.61%,0.802%,-1.26%,-0.016%,-1.62%,0.624%,0.165%,-10.6%
NCCCC(O)(P(=O)(O)O)P(=O)(O)O,-0.387%,-3.88%,0.704%,0.583%,-0.159%,-0.423%,1.02%,-0.208%,1.59%,0.669%
O=C1c2cccc3c2[C@H](CCC3)CN1[C@@H]1CN2CCC1CC2,1.6%,0.267%,-0.559%,0.719%,1.18%,1.03%,-3.52%,-0.551%,0.132%,0.79%
O=c1oc2c(O)c(O)cc3c(=O)oc4c(O)c(O)cc1c4c23,1.91%,2.55%,2.78%,2.1%,1.54%,-1.49%,-1.26%,-0.815%,-0.974%,1.4%
CCN(CC)CCOC(=O)C1(C2CCCCC2)CCCCC1,-1.15%,-1.5%,-1.55%,-2.17%,-2.47%,-0.591%,-1.91%,-0.751%,-0.615%,0.956%
NC(CO)(CO)CO,0.378%,1.73%,0.549%,1.18%,1.76%,0.412%,0.671%,1.48%,2.52%,0.677%
N[C@@H]1CN(c2c(F)cc3c(=O)c(C(=O)O)cn([C@@H]4C[C@@H]4F)c3c2Cl)CC12CC2,1.84%,4.34%,1.79%,0.793%,3.53%,0.649%,0.64%,0.64%,3.9%,-3.35%
CC(C)C(=O)Nc1ccc([N+](=O)[O-])c(C(F)(F)F)c1,1.6%,2.28%,2.18%,2.7%,11.9%,0.873%,6.29%,5.63%,3.39%,2.07%
NC(=O)c1ncn([C@@H]2O[C@H](CO)[C@@H](O)[C@H]2O)c1O,0.0608%,0.272%,-0.185%,-0.234%,1.1%,0.705%,1.34%,-0.809%,-1.05%,-0.893%
CC(=O)Oc1cc2c(s1)CCN(C(C(=O)C1CC1)c1ccccc1F)C2 (stereo not given),0.962%,-2.57%,1.32%,-0.813%,0.291%,-2.02%,0.528%,-0.967%,-3.04%,-1.75%

Structure (SMILES),growth inhibition (DIPGX29),growth inhibition (DIPGX37),growth inhibition (DIPGX7),growth inhibition (DIPGX9),growth inhibition (HGGX39),growth inhibition (HGGX6),growth inhibition (HNSC),growth inhibition (SUDIPGIV),growth inhibition (SUDIPGVI),growth inhibition (SUDIPGXIII)
Cc1ccc(S(=O)(=O)NC(=O)NN2CC3CCCC3C2)cc1 (stereo not given),1.02%,1.27%,1.73%,0.944%,1.58%,-0.55%,35.3%,1.96%,-4.19%,0.367%
C=CC(=O)N1CCC[C@@H](n2nc(-c3ccc(Oc4ccccc4)cc3)c3c(N)ncnc32)C1,6.19%,0.894%,0.519%,7.17%,1.36%,12.5%,10.8%,-2.32%,2.15%,-9.86%
CCCCC(=O)N(Cc1ccc(-c2ccccc2-c2nnn[nH]2)cc1)[C@H](C(=O)O)C(C)C,-2.21%,-1.28%,-0.538%,-0.058%,-2.05%,-0.244%,-3.37%,4.24%,-0.599%,-8.43%
CN1[C@@H]2CC[C@H]1C[C@@H](OC(c1ccccc1)c1ccccc1)C2,4.24%,-1.03%,6.35%,2.77%,6.58%,5%,9.97%,2.1%,3.58%,0.606%
CC(=O)[C@H]1CC[C@H]2[C@@H]3CC=C4C[C@@H](O)CC[C@]4(C)[C@H]3CC[C@]12C,-0.784%,-0.0978%,-1.68%,-0.764%,-1.75%,-0.479%,-2.77%,-1.85%,-0.676%,0.295%
Cc1ncc([N+](=O)[O-])n1CCO,-0.678%,-1.76%,-1.15%,0.881%,1.6%,-4.16%,22.3%,0.605%,0.0318%,-3.67%
COc1ccccc1N1CCN(CCCNc2cc(=O)n(C)c(=O)n2C)CC1,-0.448%,2.3%,-0.071%,0.0185%,0.367%,0.543%,0.25%,-1.07%,-1.77%,1.17%
CCOC(=O)n1ccn(C)c1=S,1.7%,2.04%,0.732%,1.21%,0.889%,2.62%,0.384%,-0.192%,2.2%,-16.1%
Nc1ccc(O)c(C(=O)O)c1,0.36%,1.83%,0.431%,2.63%,1.1%,1.6%,2.49%,0.538%,1.92%,-1.01%
N=S(=O)(O)Cc1noc2ccccc12,-1.43%,-1.83%,-1.41%,-1.19%,-0.682%,-1.72%,-4.88%,-1.71%,-4.93%,-0.253%
CCCCCCCCCCCC[N+](C)(C)CCOc1ccccc1,59%,58.8%,53.9%,57.2%,62.1%,56.8%,55.6%,55.7%,63.2%,70.1%
O=C(O)Cc1ccccc1Nc1c(Cl)cccc1Cl,-1.37% and -2.99% and -0.71%,-1.99% and -1.73% and 0.418%,-1.57% and -1.88% and -1.25%,-1.08% and -0.109% and -0.719%,-2.62% and -2.86% and 0.69%,0.514% and 2.52% and -0.0763%,-3.6% and -4.25% and -2.46%,-6.51% and -6.18% and -5.78%,-1.69% and -1.9% and -1.43%,-0.705% and -7.4% and 0.367%
O=C(Nc1ccccc1)c1ccccc1O,-0.176%,2.96%,0.467%,-0.488%,3.96%,0.186%,1.7%,5.1%,-0.592%,1.74%
CCCCCCCCCC(=O)NC1C(Oc2c3cc4cc2Oc2ccc(cc2Cl)C(OC2OC(CO)C(O)C(O)C2NC(C)=O)C2NC(=O)C(NC(=O)C4NC(=O)C4NC(=O)C(Cc5ccc(c(Cl)c5)O3)NC(=O)C(N)c3ccc(O)c(c3)Oc3cc(O)cc4c3)c3ccc(O)c(c3)-c3c(OC4OC(CO)C(O)C(O)C4O)cc(O)cc3C(C(=O)O)NC2=O)OC(CO)C(O)C1O (stereo not given),-0.31%,0.115%,0.155%,0.4%,-1.12%,-0.793%,0.958%,-1.1%,0.462%,2.06%
C[C@H](N[C@@H](CCc1ccccc1)C(=O)O)C(=O)N1CCC[C@H]1C(=O)O,-1.89%,-2.46%,0.194%,-1.9%,-1.61%,-3.59%,-1.1%,-2.75%,-6.88%,-1.42%
Cc1c(-c2ccc(O)cc2)n(Cc2ccc(OCCN3CCCCCC3)cc2)c2ccc(O)cc12,22.4%,0.0572%,20.3%,1.94%,8.64%,16.4%,26.1%,18.8%,-5.95%,1.05%
COc1cccc(N(C)C(=S)Oc2ccc3c(c2)CCCC3)n1,2.16%,1.79%,1.25%,2.82%,2.33%,1.82%,1.51%,0.755%,2.8%,1.12%
CC(C(=O)O)c1cccc(Oc2ccccc2)c1 (stereo not given),1.86% and -0.732%,4.27% and 0.295%,0.905% and -1.45%,0.241% and -0.0623%,1.32% and -0.621%,2.03% and -0.313%,0.908% and -1.16%,-2.87% and -3.43%,3.45% and 0.152%,0.892% and 1.49%
C[C@H]1C[C@H]2[C@@H]3CCC4=CC(=O)C=C[C@]4(C)[C@H]3C(=O)C[C@]2(C)[C@@]1(O)C(=O)CO,-1.49%,-0.985%,2.72%,-1.67%,-0.401%,-2.95%,-1.41%,0.457%,-9.81%,0.862%
C[C@H](CS)C(=O)N1CCC[C@H]1C(=O)O,0.445%,-0.171%,1.27%,1.57%,1.84%,-1.72%,2.42%,-0.14%,-0.111%,-0.989%
OCC(CO)N[C@H]1C[C@](O)(CO)[C@@H](O)[C@H](O)[C@H]1O,-0.323%,0.847%,-1.4%,0.186%,0.139%,-0.0513%,-1.53%,-0.574%,0.28%,0.0745%
